Activity calls are given as the source filed them.
Legend:
[1] = test system: PRMT1 (protein arginine N-methyltransferase 1); assay: small molecules binding arginine methyltransferase PRMT1 – biochemical, small-molecule microarray, 635 nm fluorescence, primary screen (AID 1088); conditions: higher = more signal;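 also: binding of Prmt1 protein to compounds spotted on small-molecule microarray slides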
[2] = growth effects on S. cerevisiae YJM789 – YJM789 clinical isolate, OD600, 24 h, basal, primary screen (AID 1089); conditions: higher = more signal, called active from +8 up or from −8 down;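 also: growth of clinical yeast isolate S. cerevisiae YJM 789 seeded 1000 cells per well; test concentration not given here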
[3] = S. pombe growth modifiers, basal conditions – strain 972, OD600, 24 h, no modulator, primary screen (AID 1090);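 also: basal condition with compound alone and no growth modifier present; test concentration not given here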; conditions: S. pombe 972 growth, higher = more signal, called active from +8 up or from −8 down
[4] = budding yeast growth modifiers under rapamycin – strain BY4716, OD600, 96 h, primary screen (AID 1091); also: test concentration not given here; conditions: S. cerevisiae BY4716 + rapamycin, higher = more signal, called active from +8 up or from −8 down
[5] = target: Torsin-1A-interacting protein 2 (Homo sapiens) (UniProt Q8NFQ8); assay: small molecules binding lysate-expressed LULL1 – cell lysate, human LULL1 lysate, 635/667 nm fluorescence, primary screen (AID 1092); conditions: small-molecule microarray, hLULL1 lysate binding, 635 nm fluorescence; higher = more signal;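 also: probe is lysate of COS7 cells overexpressing human LULL1; score merges per-feature 667 nm fluorescence with signal-to-noise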
Chain of Torsin-1A-interacting protein 2 (Homo sapiens) (Q8NFQ8 whole entry, looked up): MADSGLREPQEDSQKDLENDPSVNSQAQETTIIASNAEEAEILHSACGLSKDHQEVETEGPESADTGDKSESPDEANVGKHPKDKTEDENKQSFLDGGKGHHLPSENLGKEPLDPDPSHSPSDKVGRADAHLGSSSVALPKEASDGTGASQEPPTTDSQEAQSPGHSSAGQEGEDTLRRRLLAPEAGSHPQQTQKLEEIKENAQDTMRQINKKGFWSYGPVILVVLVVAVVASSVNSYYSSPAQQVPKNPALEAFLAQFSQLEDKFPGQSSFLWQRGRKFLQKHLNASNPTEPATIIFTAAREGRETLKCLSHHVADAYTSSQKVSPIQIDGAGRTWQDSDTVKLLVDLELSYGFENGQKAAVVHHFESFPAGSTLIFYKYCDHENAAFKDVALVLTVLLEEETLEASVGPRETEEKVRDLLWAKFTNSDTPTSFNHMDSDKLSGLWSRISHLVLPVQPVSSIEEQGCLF

[6] = optical density change of DRC41 E. coli – strain DRC41, OD650, 24 h, E. coli filamentation project, primary screen (AID 1093);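 also: MC1000 strain lacking acrAB efflux and sulA so SOS filamentation is blocked; test concentration not given here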; conditions: E. coli DRC41 growth, higher = more signal, called active from +8 up or from −8 down
[7] = probe aLefty2 binding to arrayed compounds – biochemical, biotinylated probe, 635/667 nm fluorescence, primary screen (AID 1094); conditions: small-molecule microarray, higher = more signal;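 also: score merges spot fluorescence near 667 nm with spot signal-to-noise ratio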
[8] = test system: Noggin (protein binding on small-molecule microarray); assay: small molecules binding Noggin protein – biochemical, 635/667 nm fluorescence, primary screen (AID 1095); conditions: 635 nm fluorescence, higher = more signal;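 also: score merges 667 nm feature fluorescence with signal to noise over triplicate slides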
[9] = target: Neurogenic locus notch homolog protein 3 (Homo sapiens) (UniProt Q9UM47); assay: small molecules binding NOTCH3 protein – biochemical, 635/667 nm fluorescence, primary screen (AID 1096); conditions: small-molecule microarray, 635 nm fluorescence, higher = more signal
Chain of Neurogenic locus notch homolog protein 3 (Homo sapiens) (Q9UM47 whole entry, looked up): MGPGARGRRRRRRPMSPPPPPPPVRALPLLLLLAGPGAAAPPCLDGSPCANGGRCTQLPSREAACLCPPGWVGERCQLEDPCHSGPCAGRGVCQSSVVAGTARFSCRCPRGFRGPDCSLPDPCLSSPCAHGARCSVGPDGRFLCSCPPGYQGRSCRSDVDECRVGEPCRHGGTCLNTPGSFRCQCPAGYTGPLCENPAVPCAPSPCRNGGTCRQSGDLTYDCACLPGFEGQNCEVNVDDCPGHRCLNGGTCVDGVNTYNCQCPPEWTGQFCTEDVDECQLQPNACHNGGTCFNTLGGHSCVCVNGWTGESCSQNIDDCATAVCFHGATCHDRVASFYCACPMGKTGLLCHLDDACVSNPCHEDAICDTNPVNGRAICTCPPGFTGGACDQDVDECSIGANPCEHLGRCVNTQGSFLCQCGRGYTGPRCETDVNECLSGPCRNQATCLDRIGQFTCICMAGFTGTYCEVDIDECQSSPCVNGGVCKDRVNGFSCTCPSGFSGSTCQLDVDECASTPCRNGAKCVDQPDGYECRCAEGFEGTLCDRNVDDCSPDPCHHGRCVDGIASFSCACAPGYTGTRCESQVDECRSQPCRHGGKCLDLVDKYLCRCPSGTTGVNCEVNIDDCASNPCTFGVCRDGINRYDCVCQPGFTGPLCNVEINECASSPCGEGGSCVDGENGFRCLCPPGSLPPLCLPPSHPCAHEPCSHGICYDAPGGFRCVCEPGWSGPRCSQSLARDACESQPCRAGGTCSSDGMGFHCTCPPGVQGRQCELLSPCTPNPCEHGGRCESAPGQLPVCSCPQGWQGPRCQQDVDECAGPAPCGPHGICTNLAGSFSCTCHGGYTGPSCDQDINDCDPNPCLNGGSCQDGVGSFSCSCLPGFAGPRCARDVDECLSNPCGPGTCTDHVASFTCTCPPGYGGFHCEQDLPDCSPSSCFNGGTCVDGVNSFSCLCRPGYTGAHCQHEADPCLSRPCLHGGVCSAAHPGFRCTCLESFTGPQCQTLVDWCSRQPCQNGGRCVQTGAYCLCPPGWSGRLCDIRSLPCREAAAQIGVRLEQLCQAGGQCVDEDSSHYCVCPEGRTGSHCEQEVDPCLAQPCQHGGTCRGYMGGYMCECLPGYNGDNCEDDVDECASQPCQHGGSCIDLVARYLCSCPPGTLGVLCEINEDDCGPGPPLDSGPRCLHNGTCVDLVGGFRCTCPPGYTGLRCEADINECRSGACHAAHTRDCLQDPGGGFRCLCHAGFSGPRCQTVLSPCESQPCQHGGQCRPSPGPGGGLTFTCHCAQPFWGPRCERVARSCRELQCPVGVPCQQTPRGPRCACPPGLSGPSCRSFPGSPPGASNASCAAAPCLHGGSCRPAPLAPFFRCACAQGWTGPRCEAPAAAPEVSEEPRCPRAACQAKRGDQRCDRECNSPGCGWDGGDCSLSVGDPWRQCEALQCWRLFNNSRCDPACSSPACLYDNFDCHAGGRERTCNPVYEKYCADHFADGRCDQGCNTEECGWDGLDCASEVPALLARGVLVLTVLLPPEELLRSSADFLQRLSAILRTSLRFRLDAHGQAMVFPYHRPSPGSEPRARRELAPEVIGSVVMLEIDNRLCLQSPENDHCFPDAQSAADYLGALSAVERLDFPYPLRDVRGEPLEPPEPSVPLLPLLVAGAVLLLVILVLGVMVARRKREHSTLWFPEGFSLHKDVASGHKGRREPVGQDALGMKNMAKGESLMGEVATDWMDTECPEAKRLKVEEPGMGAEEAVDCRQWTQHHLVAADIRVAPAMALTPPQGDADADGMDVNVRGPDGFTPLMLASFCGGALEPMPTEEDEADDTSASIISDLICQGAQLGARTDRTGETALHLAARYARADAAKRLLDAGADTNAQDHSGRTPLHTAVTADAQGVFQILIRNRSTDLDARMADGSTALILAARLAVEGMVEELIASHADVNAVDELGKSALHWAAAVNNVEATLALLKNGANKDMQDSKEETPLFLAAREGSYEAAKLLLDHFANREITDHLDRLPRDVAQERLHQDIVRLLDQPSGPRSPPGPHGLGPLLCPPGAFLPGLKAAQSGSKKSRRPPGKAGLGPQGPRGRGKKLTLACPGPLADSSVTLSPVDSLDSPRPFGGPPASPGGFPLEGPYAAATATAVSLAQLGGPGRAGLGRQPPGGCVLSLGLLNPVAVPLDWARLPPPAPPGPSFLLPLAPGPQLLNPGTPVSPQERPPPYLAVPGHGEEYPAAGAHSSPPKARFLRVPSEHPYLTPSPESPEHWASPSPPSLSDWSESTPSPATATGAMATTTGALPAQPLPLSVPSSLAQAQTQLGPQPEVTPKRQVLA

[10] = probe aEGFR binding to arrayed compounds – biochemical, biotinylated probe, 635/667 nm fluorescence, primary screen (AID 1097); conditions: small-molecule microarray, higher = more signal;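 also: probe is a biotinylated anti-EGFR antibody binding compounds printed on slides; score combines fluorescence near 667 nm and signal to noise of each spot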
[11] = test system: Plasmodium falciparum Sir2 (PF13_0152, Sir2A); assay: Plasmodium falciparum Sir2A binding compounds – biochemical, small-molecule microarray, 635 nm fluorescence, primary screen (AID 1098); conditions: fluorescence 635 nm, higher = more signal;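 also: score merges spot fluorescence intensity with its signal-to-noise ratio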
[12] = probe aDKK1 binding to arrayed compounds – biochemical, biotinylated probe, 635/667 nm fluorescence, primary screen (AID 1099); conditions: small-molecule microarray, higher = more signal;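 also: score merges 667nm spot fluorescence with signal to noise across triplicate slides; reference of the scale not given here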
[13] = probe aCHRDL2 binding to arrayed compounds – biochemical, biotinylated probe, 635/667 nm fluorescence, primary screen (AID 1100); conditions: small-molecule microarray, higher = more signal
[14] = change in splice reporter luminescence, either direction, cell-based, HEK293, spliceosome inhibition project, primary screen (AID 1101); conditions: HEK293 splicing luciferase reporter, 24 h, higher = more signal, called active from +8 up or from −8 down;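 also: HEK293 cells carrying a splicing-competent luciferase reporter gene; test concentration not given here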
[15] = target: Fibroblast growth factor 10 (Homo sapiens) (UniProt O15520); assay: compounds binding fibroblast growth factor 10 – biochemical, small-molecule microarray, 635 nm fluorescence, primary screen (AID 1102); conditions: FGF10 binding, fluorescence 635 nm, higher = more signal
Chain of Fibroblast growth factor 10 (Homo sapiens) (O15520 whole entry, looked up): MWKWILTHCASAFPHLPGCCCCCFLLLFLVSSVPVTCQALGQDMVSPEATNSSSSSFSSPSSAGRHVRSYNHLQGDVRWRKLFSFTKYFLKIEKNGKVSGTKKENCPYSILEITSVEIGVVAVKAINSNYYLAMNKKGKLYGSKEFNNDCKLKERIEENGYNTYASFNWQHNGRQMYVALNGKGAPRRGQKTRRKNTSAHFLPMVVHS

[16] = test system: glycogen synthase kinase-3 (GSK3A per assay name; protocol says GSK3B); assay: compounds binding glycogen synthase kinase-3 – biochemical, small-molecule microarray, 635 nm fluorescence, GSK3A, primary screen (AID 1103); conditions: fluorescence 635 nm, higher = more signal; also: the record names both GSK3A and GSK3B
[17] = target: Epidermal growth factor receptor (Homo sapiens) (UniProt P00533); assay: compounds binding epidermal growth factor receptor – biochemical, small-molecule microarray, 635 nm fluorescence, primary screen (AID 1104); conditions: EGFR binding, higher = more signal;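 also: score merges 667 nm emission intensity with spot signal to noise over triplicate slides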
Chain of Epidermal growth factor receptor (Homo sapiens) (P00533 whole entry, looked up): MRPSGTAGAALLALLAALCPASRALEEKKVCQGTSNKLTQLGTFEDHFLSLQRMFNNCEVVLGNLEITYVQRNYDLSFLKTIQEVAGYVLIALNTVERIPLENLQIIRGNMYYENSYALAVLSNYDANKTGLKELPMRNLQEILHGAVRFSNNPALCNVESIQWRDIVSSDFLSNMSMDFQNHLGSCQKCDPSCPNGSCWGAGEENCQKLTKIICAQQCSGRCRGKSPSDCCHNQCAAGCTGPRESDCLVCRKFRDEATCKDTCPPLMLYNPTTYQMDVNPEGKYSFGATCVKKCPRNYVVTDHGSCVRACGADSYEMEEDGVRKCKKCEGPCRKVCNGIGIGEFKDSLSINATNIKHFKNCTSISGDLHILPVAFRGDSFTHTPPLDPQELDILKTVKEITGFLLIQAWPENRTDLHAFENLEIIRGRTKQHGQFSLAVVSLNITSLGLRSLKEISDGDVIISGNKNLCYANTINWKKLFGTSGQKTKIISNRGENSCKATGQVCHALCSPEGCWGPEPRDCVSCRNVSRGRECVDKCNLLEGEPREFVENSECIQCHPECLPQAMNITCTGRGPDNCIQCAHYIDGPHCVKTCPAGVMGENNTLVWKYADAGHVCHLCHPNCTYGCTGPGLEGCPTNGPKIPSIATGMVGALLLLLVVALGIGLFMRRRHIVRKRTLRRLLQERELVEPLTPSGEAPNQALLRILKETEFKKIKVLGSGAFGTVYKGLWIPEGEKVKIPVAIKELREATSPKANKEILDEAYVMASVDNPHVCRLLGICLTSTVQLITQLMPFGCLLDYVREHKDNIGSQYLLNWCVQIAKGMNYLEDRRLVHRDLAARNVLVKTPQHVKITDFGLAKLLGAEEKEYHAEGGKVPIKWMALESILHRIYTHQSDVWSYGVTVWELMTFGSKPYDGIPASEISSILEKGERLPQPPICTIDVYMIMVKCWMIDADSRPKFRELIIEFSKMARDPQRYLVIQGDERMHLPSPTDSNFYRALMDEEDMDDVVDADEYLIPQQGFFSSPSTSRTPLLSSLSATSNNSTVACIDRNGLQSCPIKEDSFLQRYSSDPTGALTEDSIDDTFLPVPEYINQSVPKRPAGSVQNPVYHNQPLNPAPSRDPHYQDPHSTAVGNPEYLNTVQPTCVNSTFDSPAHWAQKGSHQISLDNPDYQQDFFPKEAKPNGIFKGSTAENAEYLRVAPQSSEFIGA

[18] = target: Follistatin-related protein 3 (Homo sapiens) (UniProt O95633); assay: compounds binding follistatin-related protein 3 – biochemical, small-molecule microarray, 635 nm fluorescence, primary screen (AID 1105); conditions: FSTL3 binding, higher = more signal;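 also: score merges emission near 667 nm and signal to noise per printed spot across three slides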
Chain of Follistatin-related protein 3 (Homo sapiens) (O95633 whole entry, looked up): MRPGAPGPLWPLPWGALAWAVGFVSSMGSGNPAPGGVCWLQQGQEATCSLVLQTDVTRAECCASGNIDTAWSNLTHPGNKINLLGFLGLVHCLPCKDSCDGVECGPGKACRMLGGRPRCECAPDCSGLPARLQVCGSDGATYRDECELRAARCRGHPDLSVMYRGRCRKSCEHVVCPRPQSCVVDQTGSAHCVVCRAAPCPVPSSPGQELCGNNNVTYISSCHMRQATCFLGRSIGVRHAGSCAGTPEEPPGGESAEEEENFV

[19] = target: Dickkopf-related protein 1 (Homo sapiens) (UniProt O94907); assay: small molecules binding DKK1 protein – biochemical, small-molecule microarray, 635 nm fluorescence scan, primary screen (AID 1106); conditions: higher = more signal;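 also: score merges emission near 667 nm with signal to noise over three replicate slides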
Chain of Dickkopf-related protein 1 (Homo sapiens) (O94907 whole entry, looked up): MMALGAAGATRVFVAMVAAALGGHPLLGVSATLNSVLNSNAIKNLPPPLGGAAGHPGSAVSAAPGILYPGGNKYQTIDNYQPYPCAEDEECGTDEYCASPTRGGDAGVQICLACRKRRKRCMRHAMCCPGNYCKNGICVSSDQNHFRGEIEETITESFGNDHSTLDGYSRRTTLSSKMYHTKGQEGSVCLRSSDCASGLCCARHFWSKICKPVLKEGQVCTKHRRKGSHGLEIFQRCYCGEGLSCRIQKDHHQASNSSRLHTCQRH

[20] = test system: Inhibin beta A chain (activin A); assay: small molecules binding activin A – biochemical, small-molecule microarray, 635 nm fluorescence scan, primary screen (AID 1107); conditions: INHBA, higher = more signal;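 also: mouse activin A protein probed at 4.33 µg/mL on printed slides; score merges bound-protein fluorescence near 667 nm with spot signal-to-noise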

SMILES | composite z-score [1] | z-score [2] | z-score [3] | z-score [4] | composite z-score [5] | z-score [6] | composite z-score [7] | composite z-score [8] | composite z-score [9] | composite z-score [10] | composite z-score [11] | composite z-score [12] | composite z-score [13] | z-score [14] | composite z-score [15] | composite z-score [16] | composite z-score [17] | composite z-score [18] | composite z-score [19] | composite z-score [20]
COCCOC(=O)N1C(=O)[C@@]2(c3ccccc31)[C@H](c1ccccc1OCCO)N1[C@H](c3ccccc3)[C@H](c3ccccc3)OC(=O)[C@H]1[C@@H]2C(=O)N1CCCCCCC1 | 1.54 | 1.3 (inactive) | 1.35 (inactive) | 5.52 (inactive) | 4.47 | -0.489 (inactive) | 1.97 | 1.78 | 1 | 1.48 | 1.91 | 3.18 | 1.76 | -1.46 (inactive) | 1.37 | 1.37 | 1.91 | 1.68 | 2.31 | 2.02
C=CCN1C(=O)[C@@]2(O[C@@H](CCO)[C@H]([Si](C)(C)c3ccc(OC)cc3)[C@H]2C)c2cc(N3CCOC3=O)ccc21 | 0.989 | 1.53 (inactive) | 0.885 (inactive) | 9.68 (active) | 1.86 | 0.976 (inactive) | -0.0755 | -0.355 | 0.347 | -0.134 | 0.392 | 0.0757 | 0.213 | -0.887 (inactive) | -0.0196 | 0.612 | -0.114 | 0.0282 | -0.381 | -0.171
C=C(COC)/C(=C/C[C@H](OC(C)=O)c1cccc(OCCO)c1)c1cnc2ccccc2c1 | 1.53 | 1.25 (inactive) | -0.0332 (inactive) | 1.03 (inactive) | 2.18 | -0.094 (inactive) | -0.0415 | 1.64 | 1.04 | -0.0267 | 1.38 | -0.0559 | 0.0794 | 0.344 (inactive) | 1.51 | 0.965 | 0.771 | 1.58 | 0.83 | 1.75
COCCCNC(=O)[C@@]1(c2ccc([N+](=O)[O-])cc2)CC(=O)N(C(C)C)[C@@H]1c1ccc(CO)cc1 | 0.197 | -0.411 (inactive) | -0.46 (inactive) | -0.363 (inactive) | 0.15 | 0.409 (inactive) | 0.701 | -0.363 | -0.617 | -0.071 | 0.0788 | 0.46 | 0.8 | 0.0532 (inactive) | -0.512 | -0.63 | 0.608 | 0.373 | 0.289 | 1.07
COc1ccc([Si](C)(C)[C@H]2[C@H](CC(=O)N3CCC[C@H]3CO)O[C@@]3(C(=O)N(Cc4ccc(N5CCC5=O)cc4)c4ccccc43)[C@@H]2C)cc1 | 1.54 | -0.647 (inactive) | -1.59 (inactive) | -1.31 (inactive) | 2.42 | 0.13 (inactive) | -0.197 | 1.65 | 1.07 | -0.0578 | 1.49 | -0.248 | -0.567 | -0.805 (inactive) | 1.34 | 1.29 | 0.838 | 1.41 | 0.774 | -0.525
CO[C@H]1O[C@H](CO)[C@@H](OC(=O)Nc2cccc(F)c2)[C@H](OC(=O)Nc2ccccc2-c2ccccc2)[C@H]1OC(=O)Nc1ccccc1-c1ccccc1 | 1.54 | -0.455 (inactive) | 2.19 (inactive) | 1.39 (inactive) | 3.08 | -0.158 (inactive) | 0.0361 | 0.928 | 1.06 | -0.0225 | 1.26 | 0.255 | 0.735 | 4.28 (inactive) | 1.46 | 1.33 | 0.321 | 1.3 | 0.585 | 0.664
C=C(CCCC)C(=O)CC[C@@H](OC(=O)c1cccnc1)c1ccc(OCCO)cc1 | 1.48 | -0.405 (inactive) | -2.22 (inactive) | -0.861 (inactive) | 1.18 | -0.288 (inactive) | -0.113 | 1.93 | 0.952 | -0.0828 | 1.25 | -0.191 | -0.266 | 2.51 (inactive) | 1.67 | 0.704 | 0.298 | 1.39 | 0.714 | 0.982
C=C[C@@H](OC)[C@H](OC(=O)Nc1ccc(OC)cc1)c1ccc(OC)c(O)c1 | -0.391 | 0.239 (inactive) | -0.375 (inactive) | -0.901 (inactive) | 1.04 | 0.234 (inactive) | -0.124 | -0.527 | -0.449 | -0.25 | -1.1 | -0.259 | 0.601 | -0.657 (inactive) | -0.818 | -0.465 | -0.75 | -1.11 | -0.642 | -0.267
O=C(CS)NCCCCCNC(=O)[C@@H]1C[C@@H]2C(=O)N[C@@H](Cc3ccccc3)C(=O)N2[C@@H]1c1cccc(OCCO)c1 | 1.56 | 0.368 (inactive) | -0.653 (inactive) | 0.658 (inactive) | 3.04 | 0.142 (inactive) | -0.515 | 0.203 | 0.823 | -0.0271 | 1.74 | 0.0021 | 0.0402 | -0.345 (inactive) | 1.17 | 1.32 | 0.526 | 0.988 | 1.25 | -0.678
COC(=O)[C@@]1(Cc2ccc(OC)cc2)[C@H]2c3cc(C(=O)N4CCCC4)n(Cc4cc(C)n(C)n4)c3C[C@H]2CN1C(=O)c1ccccc1 | 0.481 | -0.102 (inactive) | 1.31 (inactive) | 0.202 (inactive) | 3.85 | -0.265 (inactive) | 0.724 | -0.513 | 1.04 | 0.701 | 1.74 | 1.26 | 1.17 | 0.317 (inactive) | 1.32 | 0.666 | -0.158 | 0.0098 | -0.712 | 0.104
CCc1cccc(NC(=O)O[C@H]2[C@H](OC(=O)Nc3ccccc3)[C@H](OC(=O)Nc3ccccc3)[C@@H](OC)O[C@@H]2CO)c1 | 1.5 | 1.22 (inactive) | 1.72 (inactive) | 8.61 (active) | 3.48 | -0.728 (inactive) | 0.0166 | 0.349 | 1.08 | -0.0968 | 1.41 | 0.22 | 0.55 | -0.376 (inactive) | 1.51 | 1.24 | -0.0045 | 0.833 | -0.186 | 0.444

— PubChem BioAssay
